The list is not random: actives were taken first. Their share in the collection is about 5.2%.
SKN-1 block: inhibitors of C. elegans SKN-1; C. elegans VP596 Pgst-4::GFP/RFP ratio, acrylamide-induced, 24 h; inhibition, % at 21.8 µM; 360,000 tested, 0.49% active;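 active means interference check ratio from 0.5 to 1.5 plus GFP to RFP signal ratio inhibition reaching or exceeding a fixed threshold, cut at about 30% in these data, passing the limit was not always enough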
Vif inh: HIV Vif inhibition. 340,000 tested, 0.35% active. HEK293T cells, Vif self-association by quenched fluorescence, imaging, 24 h. inhibition, % at 7.49 µM; in the data active means inhibition above about 50%, passing the limit was not always enough; inconclusive means no clear call, values can overlap the other calls; inactive means below about 31%
GRIN3A LBD mod: modulators (binders) of human NR3A ligand-binding domain; NR3A LBD differential scanning fluorimetry, Tm shift; 0% = protein alone, 100% = glycine-bound protein; Tm shift relative to glycine control, % at 25 µM; 340,000 tested, 2.5% active; AID 1259313;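 active means melting temperature shift of at least 10% of the positive control shift, at one fixed dose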
SMARCA2 activ: activators of SMARCA2 function; MG213 cells, MMTV-luciferase reporter, dexamethasone, overnight; activation, % at 9.1 µM; 370,000 tested, 1% active; AID 652017; in the data active means activation above about 7.8%
esBAF inh: inhibitors of esBAF chromatin remodeling in mouse ES cells; 350,000 tested, 2% active; AID 602393; Bmi1-luciferase knock-in reporter, 24 h; 100% = twice the neutral-well signal; reporter increase, % at 12.5 µM; in the data active means activation above about 40%; inconclusive means no clear call, values can overlap the other calls;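 further: a rise in the Bmi1 reporter signal indicates esBAF inhibition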
NadD block: blocks S. aureus nicotinate mononucleotide adenylyltransferase. purified NadD enzyme, colorimetric absorbance read-out. AID 602399. inhibition, % at 20 µM. 360,000 tested, 0.78% active; in the data active means inhibition above about 26%
NadD inh conf: confirmation of Staphylococcus aureus NadD inhibitors; shares compounds with NadD block; purified S. aureus NadD, colorimetric enzyme assay; inhibition, % at 20 µM; 2,000 tested, 13% active; AID 624309; in the data active means inhibition mostly above about 42%, no sharp cut-off; inactive means mostly below about 42%
Each line names hits and unclear results; the compound was inactive in the other large screens (follow-up assays come after a bar, where shown); ! = not confirmed by another sample.

Cc1cccc(NC(=O)Cc2c(F)cccc2Cl)n1	none
C[C@@H]1CCCCO[C@@H](CN(C)C(=O)NC2CCCCC2)[C@H](C)CN([C@H](C)CO)C(=O)c2cc(NS(=O)(=O)c3ccc(F)cc3)ccc2O1	none (no result: SKN-1 block, Vif inh, GRIN3A LBD mod, SMARCA2 activ, NadD block)
Cc1sc2nc(CN3CCCC3)nc(N3CCN(S(=O)(=O)c4cccc(F)c4)CC3)c2c1C	NadD block 29.6 | NadD inh conf inactive
COc1cccc(CN2C[C@@H](C)[C@H](OC)CN(C)C(=O)c3ccc(NS(=O)(=O)c4cn(C)cn4)cc3OC[C@H]2C)c1	none (no result: SKN-1 block, Vif inh, GRIN3A LBD mod, SMARCA2 activ, NadD block)
O=C(CCN1CCCCC1)NCC[C@@H]1CC[C@@H](NC(=O)C2CCCC2)[C@H](CO)O1	none (no result: SKN-1 block, Vif inh, GRIN3A LBD mod, SMARCA2 activ, NadD block)
O=C(/C=C/c1ccc(Br)cc1)NC(=S)Nc1ccc(S(=O)(=O)Nc2nccs2)cc1	NadD block 54 (no result: esBAF inh) | NadD inh conf inactive
Oc1ccc(C[C@@H](CN2CCCC2CN2C(=S)NC[C@@H]2Cc2ccccc2)N2C[C@H](Cc3ccccc3)N(CC3CCCCCC3)C2=S)cc1 (some centres undefined)	NadD block 46 (no result: Vif inh, GRIN3A LBD mod, esBAF inh) | NadD inh conf inactive
c1ccc(OCCNc2nc(NCC3CC3)nc3cc(-c4ccccc4)sc23)cc1	NadD block 33.1 (no result: GRIN3A LBD mod) | NadD inh conf inactive
Cc1cc(NC(=O)CSc2ccc(-c3nc4cc(C)c(C)cc4[nH]3)cn2)no1	none (no result: SMARCA2 activ)
O=C(C[C@@H]1C=C[C@@H](NC(=O)Nc2ccccc2F)[C@@H](CO)O1)NCc1ccc(-c2ccccc2)cc1	none (no result: SKN-1 block, Vif inh, GRIN3A LBD mod, SMARCA2 activ, NadD block)
C1=Cc2ccccc2Nc2ccccc21	none
NC(=O)[C@H]1CC2(CC(c3cccc(NC(=O)CC(c4ccccc4)c4ccccc4)c3)=NO2)CN1C(=O)C(c1ccccc1)c1ccccc1 (some centres undefined)	NadD block 33 | NadD inh conf inactive
Cc1cccn2c(=O)c3cc(C#N)c(=NC(=O)c4ccccc4)n(Cc4ccco4)c3nc12	NadD block 32.0! (no result: esBAF inh) | NadD inh conf inactive
COc1cc(C#Cc2c(-c3cncn3C)n(C)c3ccc(-c4ccc(OC)nc4)cc23)cc(OC)c1	NadD block 35.7 | NadD inh conf inactive
CCCN1[C@@H]2c3ccc(-c4ccc(OC)cc4)c(=O)n3C[C@@H]2[C@@H](CO)[C@@H]1C(=O)NCC	none (no result: SKN-1 block, Vif inh, GRIN3A LBD mod, SMARCA2 activ, NadD block)
Cc1ccc(NC(=O)CN2C(=O)S/C(=C/c3ccc(O)c([N+](=O)[O-])c3)C2=O)cc1C	NadD block 34.8 (no result: esBAF inh) | NadD inh conf inactive
CC(C)C[C@@H](CN1CCC[C@@H]1CN1C(=S)NC[C@@H]1Cc1ccc(O)cc1)N1C[C@H](Cc2ccc(O)cc2)N(CC2CCCCCC2)C1=S	NadD block 44.1 (no result: GRIN3A LBD mod) | NadD inh conf inactive
CCN1CCN(C(=O)c2ccc(COc3cccc(Cl)c3)o2)CC1	none (no result: esBAF inh)
O=C(Cc1ccccc1Cl)Nc1ccc(S(=O)(=O)Nc2nccs2)cc1	none
Cc1ccc(S(=O)(=O)N(C)C[C@H]2Oc3c(NS(C)(=O)=O)cccc3C(=O)N([C@H](C)CO)C[C@@H]2C)cc1	none (no result: SKN-1 block, Vif inh, GRIN3A LBD mod, SMARCA2 activ, NadD block)
C(=C\c1ccco1)/c1ccc2ccccc2n1	NadD block 43.8 (no result: esBAF inh) | NadD inh conf inactive
CC1=NN(c2ccc(Cl)c(C(=O)O)c2)C(=O)/C1=C\c1ccc(-c2ccc(C(=O)O)cc2)o1	none (no result: esBAF inh)
COc1ccccc1C(=O)Nc1ccc(Oc2nnc(-c3ccc(C)cc3)c3ccccc23)cc1	NadD block 52.2 (no result: esBAF inh) | NadD inh conf inactive
S=C1Cc2ccccc2N1	NadD block 30.7 | NadD inh conf inactive
C[C@@H]1CN([C@@H](C)CO)C(=O)c2cc(NS(=O)(=O)c3ccc(Cl)cc3)ccc2O[C@@H]1CN(C)S(=O)(=O)c1ccccc1	none (no result: SKN-1 block, Vif inh, GRIN3A LBD mod, SMARCA2 activ, NadD block)
CC(C)(C)c1ccc(NC(=O)c2ccc3c(c2)S(=O)(=O)c2ccccc2C3=O)cc1	NadD block 27.9 | NadD inh conf inactive
CC(C)COC(=O)C(C#N)c1nc2ccccc2nc1N1CCN(Cc2ccc3c(c2)OCO3)CC1 (centres undefined)	NadD block 30.9 | NadD inh conf inactive
O=C(Cc1ccccn1)NCC[C@H]1CC[C@H](NC(=O)Nc2ccc(Cl)cc2)[C@@H](CO)O1	none (no result: SKN-1 block, Vif inh, GRIN3A LBD mod, SMARCA2 activ, NadD block)
CC(C)NC(=O)N(C)C[C@H]1Oc2ccc(NC(=O)Nc3ccc4c(c3)OCO4)cc2C(=O)N([C@@H](C)CO)C[C@H]1C	none (no result: SKN-1 block, Vif inh, GRIN3A LBD mod, SMARCA2 activ, NadD block)
CCC1=NN2C(=N)/C(=C\c3ccc(OCCOc4ccc(NC(C)=O)cc4)c(OC)c3)C(=O)N=C2S1	none
C#CCN(C[C@@H]1[C@@H](OC(=O)Nc2cccs2)[C@@H](OC(=O)Nc2cccs2)Cn2c(=O)n(CCCCCC)c(=O)n21)S(=O)(=O)c1ccc(C)cc1	NadD block 29.6 (no result: GRIN3A LBD mod) | NadD inh conf inactive
COCC(=O)Nc1ccc2c(c1)[C@H]1C[C@H](CC(=O)N3CCN(C)CC3)O[C@H](CO)[C@H]1O2	none (no result: SKN-1 block, Vif inh, GRIN3A LBD mod, SMARCA2 activ, NadD block)
O=C(Nc1cccc(-c2csc(Nc3cccc(C(F)(F)F)c3)n2)c1)c1cc([N+](=O)[O-])cc(C(F)(F)F)c1	NadD block 37.2 | NadD inh conf inactive
CC(C)(Sc1ccc(CCN(CCCCC2CCCCC2)C(=O)NC2CCCCC2)cc1)C(=O)O	NadD block 46 | NadD inh conf inactive
O=C(C[C@@H]1CC[C@@H]2[C@H](COC[C@@H](O)CN2Cc2ccccc2)O1)N[C@H]1CCN(Cc2ccccc2)C1	none (no result: SKN-1 block, Vif inh, GRIN3A LBD mod, SMARCA2 activ, NadD block)

Screening data: PubChem BioAssay, several laboratories
